MOR-DOR inv ag = mu-delta opioid heterodimer inverse agonism. cell-based MOR-DOR heterodimer luminescence. inhibition, % at 9.3 µM. 340,000 compounds, 0.21% hits; in the data active means inhibition above about 22%, passing the limit was not always enough;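 further: 0% = cells with DMSO and 100% = wells without cells with DMSO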
Target sequence (P35372 whole entry, looked up): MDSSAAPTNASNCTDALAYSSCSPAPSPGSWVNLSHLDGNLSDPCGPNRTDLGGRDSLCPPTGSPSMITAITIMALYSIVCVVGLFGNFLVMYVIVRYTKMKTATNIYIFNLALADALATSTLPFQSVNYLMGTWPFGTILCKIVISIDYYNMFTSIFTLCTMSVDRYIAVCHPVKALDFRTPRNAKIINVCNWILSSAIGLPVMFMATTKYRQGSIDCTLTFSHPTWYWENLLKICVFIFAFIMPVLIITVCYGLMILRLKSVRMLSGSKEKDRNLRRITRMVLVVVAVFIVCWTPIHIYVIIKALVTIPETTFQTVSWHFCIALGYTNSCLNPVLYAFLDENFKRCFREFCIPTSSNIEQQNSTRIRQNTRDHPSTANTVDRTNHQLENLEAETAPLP
Target sequence (P41143 whole entry, looked up): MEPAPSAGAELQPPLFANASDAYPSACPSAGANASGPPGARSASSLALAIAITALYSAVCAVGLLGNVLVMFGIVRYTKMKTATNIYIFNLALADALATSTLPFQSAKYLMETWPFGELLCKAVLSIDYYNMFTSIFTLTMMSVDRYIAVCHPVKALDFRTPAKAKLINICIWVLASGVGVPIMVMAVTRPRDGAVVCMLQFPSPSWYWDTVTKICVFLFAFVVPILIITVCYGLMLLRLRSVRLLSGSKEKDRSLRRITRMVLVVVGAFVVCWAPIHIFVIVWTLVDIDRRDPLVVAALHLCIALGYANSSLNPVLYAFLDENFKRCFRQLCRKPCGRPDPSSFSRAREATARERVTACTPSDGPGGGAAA
HTR5A inv ctr = inverse agonist of human HTR5A in OPRM1-OPRD1 counter-screen | AID 504634 | P47898 | 340,000 compounds, 0.083% hits | HTR5A cell line, luminescence, inverse agonism | inhibition, % at 9.3 µM; in the data active means inhibition mostly above about 23%, no sharp cut-off; inactive means mostly below about 18%;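 further: 0% = cells with DMSO and 100% = no-cell wells with DMSO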
OPRM1-OPRD1 ag = OPRM1-OPRD1 heterodimerization agonism; AID 504326; 340,000 compounds, 0.3% hits; P35372+P41143; activation, % at 9.3 µM; cells, luminescence;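 further: 0% = vehicle-treated cells and 100% = reference agonist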
HTR5A ag = counter-screen for OPRM1-OPRD1 agonists: human HTR5A agonism; 340,000 compounds, 0.61% hits; HTR5A agonist assay, luminescence, cell-based; P47898; activation, % at 9.3 µM; in the data active means activation mostly above about 9.5%, no sharp cut-off; inactive means mostly below about 7.6%;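 further: 0% = cells with vehicle only and 100% = reference agonist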
MOR-DOR ag conf = OPRM1-OPRD1 heterodimer agonism, confirmation. activation, % at 9.3 µM. cells, MOR-DOR heterodimerization, luminescence complementation. 830 compounds, 45% hits. AID 504904. shares compounds with OPRM1-OPRD1 ag;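 further: 0% = vehicle-treated cells and 100% = reference agonist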
HTR5A ag counter = HTR5A agonism, opioid heterodimer counter-screen | shares compounds with OPRM1-OPRD1 ag | HTR5A agonist counterscreen, cell luminescence | activation, % at 9.3 µM | 830 compounds, 8% hits | AID 504905; in the data active means activation above about 17%;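 further: 0% = vehicle-treated cells and 100% = reference agonist response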
* hit, by the source's call; i = inactive; / = not tested or not shown. Sampled rows, rich in hits. Any-hit rate of the full collection: about 1.1%. Unless noted, no stated cut-off is given here; in the data, active means activation above about 18%; inactive means the rest.

SMILES | MOR-DOR inv ag | HTR5A inv ctr | OPRM1-OPRD1 ag | HTR5A ag | MOR-DOR ag conf | HTR5A ag counter
COc1ccc(C(CNC(=O)Cc2ccc(-c3ccccc3)cc2)N(C)C)cc1 (stereo not given) | i | -2 | 320* | 1 | -3 | -4
O=C(CCN=C1NS(=O)(=O)c2ccccc21)OCC(=O)c1ccccc1Cl | 20 | 0 | -4 | 0 | / | /
COCc1c(C(=O)N/N=C/c2cccc3ccccc23)nnn1-c1nonc1N | -137 | -14 | 27* | 5 | 15 | 5
COc1cccc2cc(C(=O)NC3CC4CCC3C4)oc12 (stereo not given) | 11 | 9 | -2 | -2 | / | /
CCOC(=O)C1=C(CN2CC(C)CC(C)C2)NC(=O)NC1c1ccc2c(c1)OCO2 (stereo not given) | -137 | 26 | 26* | -3 | 24* | 5
COc1cc(/C=N/NC(N)=S)ccc1OCC(=O)Nc1ccc(C)c(C)c1 | -125 | 7 | 22* | -3 | 10 | 0
CCOC(=O)C1(CCOc2ccccc2)CCN(Cc2ccc3c(c2)OCCO3)CC1 | -125 | 5 | 25* | -2 | 44* | -4
CC(C)CNC(C(=O)Nc1ccc([N+](=O)[O-])cc1Br)c1ccccc1 (stereo not given) | -21 | -5 | 3 | 4 | / | /
CCn1cc(CN2CCCC(C(=O)Nc3ccc(-c4nc5ccccc5[nH]4)cc3)C2)c(C)n1 (stereo not given) | -165 | 12 | 31* | 4 | 1 | -3
CC(=O)Nc1nc(-c2cccs2)cs1 | 15 | 5 | -3 | -1 | / | /
COc1ccc(NC(=O)CN(C)C(=O)/C=C/c2ccc(S(=O)(=O)N3CCCCCC3)cc2)cc1 | 8 | -6 | -1 | 2 | / | /
O=C(c1ccco1)N1CCN(C(=O)c2cc(-c3ccncc3)nc3ccc(Br)cc23)CC1 | 2 | 0 | 0 | 2 | / | /
CCN(CC(=O)Nc1c(F)cccc1F)C(=O)CCc1nc2cc(S(=O)(=O)N3CCOCC3)ccc2n1C | 12 | 8 | -2 | 6 | / | /
COc1cc2c(cc1OC)C(c1cccc([N+](=O)[O-])c1)NC(=O)C2 (stereo not given) | 8 | 2 | -2 | -4 | / | /
Cc1ccc(N(C(=O)C(F)(F)F)C(C(=O)NC2CCCCC2)c2cccs2)cc1 (stereo not given) | -105 | -10 | 18* | 12 | -1 | -1
COc1ccc(/C=N/Nc2cc(C)nc3ccc(Br)cc23)cc1 | -108 | -17 | 21* | 5 | 2 | -4
O=C(COC(=O)CCc1c[nH]c2ccccc12)Nc1ccccc1C(F)(F)F | 2 | -33 | -1 | 14 | / | /
O=C(C1CCN(S(=O)(=O)c2ccccc2)CC1)N1CCCCCC1 | 4 | -17 | -1 | 0 | / | /
CC1CC(C)CN(c2ncc3c(n2)CC(c2ccccc2Cl)CC3=O)C1 (stereo not given) | 13 | -33 | -2 | 2 | / | /
COC(=O)c1c(NC(=O)C(C)C)sc(C(=O)N2CCOCC2)c1C | 14 | -19 | -2 | 5 | / | /
CCOC(=O)c1c(-c2ccco2)csc1NC(=O)COC(=O)c1cnc(C)cn1 | 11 | 7 | -2 | -3 | / | /
CN(C)C(CNC(=S)Nc1ccccc1Cl)c1cccnc1 (stereo not given) | i | 5 | 407* | 0 | 387* | -2
CN(C)C(CNC(=O)c1cc2ccccc2oc1=O)c1ccccc1 (stereo not given) | -255 | -2 | 31* | 2 | 133* | -3
CSc1ccc(C(=O)NCC(c2ccco2)N(C)C)cc1[N+](=O)[O-] (stereo not given) | i | -17 | 251* | 6 | 242* | 1
CCOc1ccc2c(C)nc(NC3=NC(C)(C)C=C(C)N3)nc2c1 | i | -2 | 170* | -3 | 2 | 1
CCOC(=O)c1c(C)[nH]c(C(=O)N2CCc3cc(OC)c(OC)cc3C2)c1C | -7 | -5 | 1 | 4 | / | /
CCOC(=O)c1c2c(n(Cc3ccccc3)c1C)C(=O)C(=O)c1ccccc1-2 | -85 | -32 | 19* | 8 | 16 | 0
COc1cc(C(N)=O)ccc1OCc1ccccc1 | 4 | -11 | -1 | 4 | / | /
COc1ccccc1NC(=O)COC(=O)c1cc2c(s1)CCC2 | -5 | 13 | 1 | 0 | / | /

Screens from PubChem.
